# Results filed as inconclusive are left out. A number with no mark means an inactive call. Active and inactive are the calls of the source. Unless noted, the call rests on the fitted dose curve; in most records, active means well fitted cell-killing curve with a large enough effect in the repeat runs; inconclusive means weak or mixed curves, or effect the other way; inactive means flat fitted curve, though single readings scatter.
# Experiment: Nuclear factor erythroid 2-related factor 2/antioxidant responsive element (Nrf2/ARE) small molecule agonists: qHTS cell viability counter screen in human keratinocytes (AID 1919968); further: nearly all actives have a fitted effect of over 55% in size
# Details: KeratinoSens HaCaT ARE cells viability, CellTiter-Fluor, 24 h; series mostly up to 92.4 µM; activity change, negative = cytotoxicity: at the top concentration
# Summary of the method: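 CellTiter-Fluor fluorescence, read 1 h after reagent, gave viability in the same wells as the ARE-luciferase assay. KeratinoSens cells (1,500/well) had 23 h compound exposure at 37 C/5% CO2 following 5 h plating.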
# On the % scale 0 is the no-effect control and ±100 the full control effect; potency means the concentration at half of the fitted maximal effect.
Structure (SMILES),"activity change, negative = cytotoxicity",Potency
Cc1cc(C)c(NC(=O)CN(CC(=O)O)CC(=O)O)c(C)c1Br,0.794% [at 42.5 µM],
CC(=O)c1c(C)cc(C(C)(C)C)cc1C,-1.69%,
O=C(O)Cc1c(Cl)ccc(Cl)c1Cl,2.33%,
COc1ccc(C2C(=O)c3ccccc3C2=O)cc1,-8.94% [at 42.5 µM],
CCCCCc1ccco1,9.47% [at 42.5 µM],
O=c1cc(-c2ccccc2)oc2ccc3ccccc3c12,19.5%,
CN(CCOc1ccc(NS(C)(=O)=O)cc1)CCc1ccc(NS(C)(=O)=O)cc1,5.64% [at 42.5 µM],
CN(C)CCc1c[nH]c2ccc(C[C@H]3COC(=O)N3)cc12,-2.05% [at 42.5 µM],
Cc1ncc(CO)c(C=O)c1O,-4.98% [at 42.5 µM],
O=CN1CCCCC1,3%,
CCOC(=O)COc1cc(-n2ncc(C(F)(F)F)c(C)c2=O)c(F)cc1Cl,7.24%,
Oc1ccc(-c2ccc(O)cc2)cc1,-14.6%,
CN1CCN(C2=Nc3ccccc3Sc3ccc(Cl)cc32)CC1,2.81% [at 42.5 µM],
Cc1cccc([N+](=O)[O-])c1C(=O)O,1.58%,
c1ccc(C(O[C@H]2CCCN(CCc3ccc4c(c3)OCO4)C2)c2ccccc2)cc1,-20.6% [at 42.5 µM],
CC(CCc1ccc(O)cc1)NCCc1ccc(O)c(O)c1 (stereo not drawn),-19% [at 42.5 µM],
CCC(C)CCCC(C)(C)O (stereo not drawn),-1.07%,
CCCCCCOC(=O)CCCCC(=O)OCCCCCC,-3.5%,
CCOc1ccc(NC(=O)OC(C)C)cc1OCC,-1.49%,
CC(C)C(=O)OCc1ccccc1,4.26%,

Structure (SMILES),"activity change, negative = cytotoxicity",Potency
C[C@@]12C(=O)OC(=O)[C@]1(C)C1CCC2O1,,16.8 µM (active)
CN(C)[C@@H]1C(=O)C(C(=O)NCN2CCCC2)=C(O)[C@@]2(O)C(=O)C3=C(O)c4c(O)cccc4[C@@](C)(O)C3C[C@@H]12 (stereo partly drawn),4.88% [at 42.5 µM],
CC(=O)OC1CCCCC1,1.4%,
CCCCCCCCOC(C)=O,3.05%,
CCOC(=O)C(C)(C)C,-5.12%,
CCCCCCCCN(C)CCCCCCCC,2.62%,
COc1cc2nc(Cl)nc(N)c2cc1OC,-6.38% [at 42.5 µM],
CCCN(CCC)c1c([N+](=O)[O-])cc(C(F)(F)F)c(N)c1[N+](=O)[O-],,24.3 µM (active)
CCN(CC)c1ccc(C=O)cc1,-0.725%,
COc1ccc(C)cc1[N+](=O)[O-],1.19%,
O=C1c2ccccc2C(=O)C1(O)O,-1.58%,
COC[C@H](c1ccc(C(F)(F)F)cc1)N1CCN(C2(C)CCN(C(=O)c3c(C)ncnc3C)CC2)C[C@H]1C,0.554% [at 42.5 µM],
CCOc1cccc(N)c1,-1.62%,
CCCCCCCCCCCC(C)=O,1.39%,
CC(=O)Oc1ccc(C(C)=O)cc1,-2.02%,
CCOC(=O)CCC(=O)OCC,-1.56%,
C=CC(OCC)OCC,1.69%,
CN1CCC[C@@H]1Cc1c[nH]c2ccc(CCS(=O)(=O)c3ccccc3)cc12,-6.84% [at 42.5 µM],
CCCCCCCCCC(=O)OCC,-5.19%,

# Experiment: Nuclear factor erythroid 2-related factor 2/antioxidant responsive element (Nrf2/ARE) small molecule agonists: luciferase reporter gene qHTS assay in human keratinocytes (AID 1919969; calls by dose curve; further: nearly all actives have a fitted effect of over 35% in size)
# Details: KeratinoSens HaCaT ARE-luciferase, luminescence, 24 h; series mostly up to 92.4 µM; activity, positive = activation: at the top concentration
Structure (SMILES),"activity, positive = activation",Potency
Cc1cc(C)c(NC(=O)CN(CC(=O)O)CC(=O)O)c(C)c1Br,-4.31% [at 42.5 µM],
CC(=O)c1c(C)cc(C(C)(C)C)cc1C,3.76%,
O=C(O)Cc1c(Cl)ccc(Cl)c1Cl,-9.82%,
COc1ccc(C2C(=O)c3ccccc3C2=O)cc1,-3.92% [at 42.5 µM],
CCCCCc1ccco1,,44.7 µM (active)
O=c1cc(-c2ccccc2)oc2ccc3ccccc3c12,,0.486 µM (active)
CN(CCOc1ccc(NS(C)(=O)=O)cc1)CCc1ccc(NS(C)(=O)=O)cc1,-2.96% [at 42.5 µM],
CN(C)CCc1c[nH]c2ccc(C[C@H]3COC(=O)N3)cc12,6.75% [at 42.5 µM],
Cc1ncc(CO)c(C=O)c1O,-0.258% [at 42.5 µM],
O=CN1CCCCC1,-7.71%,
CCOC(=O)COc1cc(-n2ncc(C(F)(F)F)c(C)c2=O)c(F)cc1Cl,4.71%,
Oc1ccc(-c2ccc(O)cc2)cc1,,30.8 µM (active)
CN1CCN(C2=Nc3ccccc3Sc3ccc(Cl)cc32)CC1,15.5% [at 42.5 µM],
Cc1cccc([N+](=O)[O-])c1C(=O)O,-6.15%,
c1ccc(C(O[C@H]2CCCN(CCc3ccc4c(c3)OCO4)C2)c2ccccc2)cc1,1.45% [at 42.5 µM],
CC(CCc1ccc(O)cc1)NCCc1ccc(O)c(O)c1 (stereo not drawn),-0.293% [at 42.5 µM],
CCC(C)CCCC(C)(C)O (stereo not drawn),22.2%,
CCCCCCOC(=O)CCCCC(=O)OCCCCCC,-0.744%,
CCOc1ccc(NC(=O)OC(C)C)cc1OCC,4.04%,
CC(C)C(=O)OCc1ccccc1,-7.84%,

Structure (SMILES),"activity, positive = activation",Potency
C[C@@]12C(=O)OC(=O)[C@]1(C)C1CCC2O1,-36.8% [at 42.5 µM],
CN(C)[C@@H]1C(=O)C(C(=O)NCN2CCCC2)=C(O)[C@@]2(O)C(=O)C3=C(O)c4c(O)cccc4[C@@](C)(O)C3C[C@@H]12 (stereo partly drawn),7.21% [at 42.5 µM],
CC(=O)OC1CCCCC1,-11.1%,
CCCCCCCCOC(C)=O,-4.42%,
CCOC(=O)C(C)(C)C,-15.8%,
CCCCCCCCN(C)CCCCCCCC,-1.22%,
COc1cc2nc(Cl)nc(N)c2cc1OC,-1.82% [at 42.5 µM],
CCCN(CCC)c1c([N+](=O)[O-])cc(C(F)(F)F)c(N)c1[N+](=O)[O-],-48.2%,
CCN(CC)c1ccc(C=O)cc1,8.08%,
COc1ccc(C)cc1[N+](=O)[O-],-0.751%,
O=C1c2ccccc2C(=O)C1(O)O,,61.4 µM (active)
COC[C@H](c1ccc(C(F)(F)F)cc1)N1CCN(C2(C)CCN(C(=O)c3c(C)ncnc3C)CC2)C[C@H]1C,4.58% [at 42.5 µM],
CCOc1cccc(N)c1,0.702%,
CCCCCCCCCCCC(C)=O,5.66%,
CC(=O)Oc1ccc(C(C)=O)cc1,16.7%,
CCOC(=O)CCC(=O)OCC,1.99%,
C=CC(OCC)OCC,-7.89%,
CN1CCC[C@@H]1Cc1c[nH]c2ccc(CCS(=O)(=O)c3ccccc3)cc12,0.0546% [at 42.5 µM],
CCCCCCCCCC(=O)OCC,-5.07%,

# — PubChem BioAssay (Tox21)
